For seven compounds, Potency and outcome results are on record in PubChem BioAssay (Tox21).

Assay [1] is described as follows: Nuclear factor erythroid 2-related factor 2/antioxidant responsive element (Nrf2/ARE) small molecule agonists: qHTS cell viability counter screen in human keratinocytes (AID 1919968; active means well fitted curve in the direction sought with a large enough effect in the repeat runs; an effect the other way counts as inactive or inconclusive; further: nearly all actives have a fitted effect of over 55% in size; further: potency means the concentration at half of the fitted maximal effect). The gist of the method:
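Parallel cytotoxicity read: KeratinoSens HaCaT cells, compound treatment 23 h, viability by CellTiter-Fluor fluorescence 1 h post-reagent.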
For orientation: Quantitative high-throughput screening tests each substance at several concentrations.

Assay [2] in a line: Nuclear factor erythroid 2-related factor 2/antioxidant responsive element (Nrf2/ARE) small molecule agonists: luciferase reporter gene qHTS assay in human keratinocytes (AID 1919969). Further: nearly all actives have a fitted effect of over 35% in size. Further: potency means the concentration at half of the fitted maximal effect. For orientation: In a reporter assay the amount or activity of a reporter protein is the signal.
In assay [3] the target is Gonadotropin-releasing hormone receptor (Homo sapiens) (UniProt P30968). Nature of the assay: Human gonadotropin-releasing hormone receptor (GnRHR) small molecule agonists, calcium flux assay in GnRHR-HEK293 cells (AID 1920063). Further: nearly all actives have a fitted effect of over 35% in size. The gist of the method: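 Calcium flux, agonist mode, human GnRHR stably integrated in HEK293; dye 1 h at 37 C before compound; Ex/Em=480/540 kinetic read, 3 min; 15 concentrations, triplicate.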

The target of assay [4] is KiSS-1 receptor (Homo sapiens) (UniProt Q969F8). In words: Human kisspeptin (KISS1R) small molecule agonists, calcium flux assay in KISS1R-HEK293 cells (AID 1920064; active means well fitted curve in the direction sought with a large enough effect in the repeat runs; an effect the other way counts as inactive or inconclusive). The procedure, abridged: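 Triplicate 15-concentration series were applied to dye-loaded human KISS1R HEK293 cells, and agonist-evoked calcium fluorescence was captured for 3 min.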
In general terms: A change in cytosolic calcium serves as a functional read-out for many receptors and channels.

Assay [5] is described as follows: G protein-coupled receptor (GPCR) small molecule agonists, calcium flux assay: HEK293 wild type cell line counter screen (AID 1920065). The gist of the method:
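Non-specific calcium responders were flagged by adding DMSO-dissolved compounds to dye-loaded cells and reading 480/540 nm fluorescence each second for 3 min; ATP served as positive control.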

A short description of assay [6]: p53 small molecule agonists, cell-based qHTS assay with human liver microsomes (AID 1963577).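 Further: p53 response element beta-lactamase reporter cells with liver microsomes plus NADPH.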 The gist of the method: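 Compounds act here after metabolic activation: human liver microsomes and NADPH, both at 0.5 mg/mL final, were co-added to p53RE-bla cells. Incubation ran 16 h at 37 C, followed by LiveBLAzer detection.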
A short description of assay [7]: p53 small molecule agonists, cell-based qHTS assay with rat liver microsomes (AID 1963578). The procedure, abridged: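 Read-out is beta-lactamase reporter fluorescence (LiveBLAzer, 2 h, room temperature, dark) in p53RE-bla cells treated 16 h at 37 C with compound, rat liver microsomes and NADPH, both 0.5 mg/mL final.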
Assay [8] can be described thus: p53 small molecule agonists, cell-based qHTS assay with rat liver microsomes: qHTS cell viability counter screen (AID 1963580). Further: nearly all actives have a fitted effect of over 45% in size. The procedure, abridged:
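Counter screen for cytotoxicity under metabolic activation: rat liver microsomes and NADPH, 0.5 mg/mL final each, added with compounds to p53RE-bla HCT-116 cells; 16 h at 37 C, then ATP luminescence read.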

Assay [9] addresses 5-hydroxytryptamine receptor 2A (Homo sapiens) (UniProt P28223). Nature of the assay: 5-hydroxytryptamine receptor 2A (HTR2A) small molecule antagonists, cell-based qHTS assay (AID 1963586). Further: nearly all actives have a fitted effect of over 45% in size. The procedure, abridged: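 CHO cells stably expressing human HTR2A were plated for 18 h at 37 C, then loaded with calcium dye for 1 h. Compounds were preincubated 5 min at room temperature before DOI (4 nM solution) was added. Kinetic fluorescence was read for 3 min.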

For assay [10] the target is unchanged. In words: 5-hydroxytryptamine receptor 2A (HTR2A) small molecule agonists, cell-based qHTS assay (AID 1963587). Further: nearly all actives have a fitted effect of over 30% in size. The procedure, abridged: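 HTR2A-CHO cells, plated 18 h at 37 C/5% CO2, dye-loaded 1 h at 37 C; compounds in DMSO added by pin tool (agonist mode). Intracellular calcium flux read as kinetic fluorescence on FDSS over 2 min at 1 s intervals.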
Assay [11] concerns the target Muscarinic acetylcholine receptor M1 (Homo sapiens) (UniProt P11229). In words: Cholinergic receptor muscarinic 1 (CHRM1) small molecule agonists, cell-based qHTS assay (AID 1963589). Further: nearly all actives have a fitted effect of over 35% in size. The procedure, abridged:
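qHTS, 15-point titration, 3 independent runs: compounds pin-transferred onto dye-loaded CHRM1-CHO cells (human M1), calcium fluorescence followed every second to detect agonism.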

For assay [12], the target named is Beta-2 adrenergic receptor (Homo sapiens) (UniProt P07550). Nature of the assay: Adrenergic beta2 receptor (ADRB2) small molecule agonists, cell-based qHTS assay (AID 1963593).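 Further: CHO cells stably overexpressing human ADRB2.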 The procedure, abridged: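 CHO cells stably over-expressing ADRB2 were plated overnight at 37C, then dosed with compounds plus a stimulation mix containing 100uM IBMX and 25uM Ro-20-1724 for 0.5hr at room temperature. cAMP was measured by HTRF competition, 1hr.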

The target in assay [13] is D(2) dopamine receptor (Homo sapiens) (UniProt P14416). Nature of the assay: Dopamine D2 receptor (DRD2) small molecule agonists, cell-based qHTS assay (AID 1963594). Further: nearly all actives have a fitted effect of over 35% in size. The procedure, abridged: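 HEK293 cells stably expressing DRD2 were cultured 24 h at 37 C, then given Ro20-1724 (0.1 mM final) and compounds for 10 min at room temperature. NKH477 (200nM) was then added for 30 min. cAMP was read by HTRF.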

For assay [14] the target is unchanged. Nature of the assay: Dopamine D2 receptor (DRD2) small molecule antagonists, cell-based qHTS assay (AID 1963595; active means well fitted inhibition curve with a large enough effect in the signal ratio in the repeat runs, with a control signal flat; the % refers to the signal ratio). The procedure, abridged: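 Stable D2 receptor HEK293 line, 24 h after seeding. Compound preincubated 10 min, then quinpirole (12 nM) with forskolin analogue NKH477 (200 nM), 30 min, room temperature. Detection by time-resolved FRET of cAMP.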
The nature of assay [15]: p53 small molecule agonists, cell-based qHTS assay: qHTS cell viability counter screen (AID 1963581). Further: nearly all actives have a fitted effect of over 45% in size. The procedure, abridged: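 Multiplexed with the reporter read, a CellTiter-Glo step (30 min, room temperature) gauges ATP-based viability of HCT-116 p53RE-bla cells after 16 h compound incubation at 37 C.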
The target in assay [16] is Muscarinic acetylcholine receptor M1 (Homo sapiens) (UniProt P11229). Nature of the assay: Cholinergic receptor muscarinic 1 (CHRM1) small molecule antagonists, cell-based qHTS assay (AID 1963588). Further: nearly all actives have a fitted effect of over 40% in size. The procedure, abridged: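 Compounds were tested at 15 concentrations in three independent runs. Dye-loaded CHRM1-CHO cells were exposed 5 min at room temperature before stimulation by acetylcholine added at 50nM. Intracellular calcium was read kinetically on FDSS for 3 min.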

Assay [17] in a line: cAMP Responsive Elements (CRE) small molecule agonists, cell-based qHTS assay (AID 1963590). The gist of the method:
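Quantitative HTS for CRE agonists: HEK 293T CRE-bla cells, overnight plating, 3 h compound incubation at 37 C/5% CO2, then 2 h room-temperature LiveBLAzer B/G FRET substrate loading.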

Assay [18] is described as follows: cAMP Responsive Elements (CRE) small molecule antagonists, cell-based qHTS assay (AID 1963591; active means well fitted inhibition curve with a large enough effect in the signal ratio in the repeat runs, not every such curve was filed as active; the % refers to the signal ratio). The gist of the method: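 Fluorescence intensity from cleaved LiveBLAzer B/G substrate (2 h, room temperature) quantified CRE-bla activity in HEK 293T cells exposed 3 h to compound with 0.25 uM final NKH477.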
A short description of assay [19]: p53 small molecule agonists, cell-based qHTS assay (AID 1963582; active means well fitted activation curve with a large enough effect in the signal ratio in the repeat runs, not every such curve was filed as active; the % refers to the signal ratio). The gist of the method: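 Beta-lactamase reporter cells (p53RE-bla) treated with compounds for 16 h at 37 C; FRET substrate, 2 h, room temperature; fluorescence intensity.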
In assay [20] the target is Beta-2 adrenergic receptor (Homo sapiens) (UniProt P07550). In words: Adrenergic beta2 receptor (ADRB2) small molecule antagonists, cell-based qHTS assay (AID 1963592). Further: series mostly up to about 92 µM; nearly all actives have a fitted effect of over 50% in size. The gist of the method: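 Assay format: CHO-ADRB2 cells, 18-20hr seeding at 37C/5% CO2, then compound plus 1nM isoproterenol agonist mix for 0.5hr RT. Homogeneous time-resolved fluorescence cAMP detection after 1hr, expressed as 665/615 nm ratio.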

Molecules are shown by their SMILES. Unmarked numbers belong to inactive results. Records with an inconclusive call do not appear. Active and inactive are the calls of the source. Unless noted, the call rests on the fitted dose curve.

5-hydroxytryptamine receptor 2A (Homo sapiens), sequence (P28223 whole entry, looked up): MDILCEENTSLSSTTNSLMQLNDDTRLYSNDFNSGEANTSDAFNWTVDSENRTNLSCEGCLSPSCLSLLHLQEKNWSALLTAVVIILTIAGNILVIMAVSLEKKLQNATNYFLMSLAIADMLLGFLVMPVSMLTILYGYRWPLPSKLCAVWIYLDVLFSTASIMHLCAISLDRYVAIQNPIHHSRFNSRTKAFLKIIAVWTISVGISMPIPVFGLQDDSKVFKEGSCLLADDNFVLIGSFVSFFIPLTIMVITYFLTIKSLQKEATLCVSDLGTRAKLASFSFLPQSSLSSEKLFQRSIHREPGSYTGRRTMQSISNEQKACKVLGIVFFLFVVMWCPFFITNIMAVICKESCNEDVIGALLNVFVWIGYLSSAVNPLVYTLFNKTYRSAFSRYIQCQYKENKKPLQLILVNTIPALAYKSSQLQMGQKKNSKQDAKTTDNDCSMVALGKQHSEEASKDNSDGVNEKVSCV
Gonadotropin-releasing hormone receptor (Homo sapiens), sequence (P30968 whole entry, looked up): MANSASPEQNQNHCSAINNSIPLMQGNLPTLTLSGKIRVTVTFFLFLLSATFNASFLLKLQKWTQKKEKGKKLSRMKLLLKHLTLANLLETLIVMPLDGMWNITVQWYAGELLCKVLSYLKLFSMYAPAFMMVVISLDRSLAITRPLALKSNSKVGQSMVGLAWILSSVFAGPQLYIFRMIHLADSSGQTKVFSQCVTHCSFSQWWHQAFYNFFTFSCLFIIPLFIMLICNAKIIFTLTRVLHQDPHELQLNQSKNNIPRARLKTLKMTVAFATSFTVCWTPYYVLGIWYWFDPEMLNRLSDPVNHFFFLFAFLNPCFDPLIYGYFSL
Muscarinic acetylcholine receptor M1 (Homo sapiens), sequence (P11229 whole entry, looked up): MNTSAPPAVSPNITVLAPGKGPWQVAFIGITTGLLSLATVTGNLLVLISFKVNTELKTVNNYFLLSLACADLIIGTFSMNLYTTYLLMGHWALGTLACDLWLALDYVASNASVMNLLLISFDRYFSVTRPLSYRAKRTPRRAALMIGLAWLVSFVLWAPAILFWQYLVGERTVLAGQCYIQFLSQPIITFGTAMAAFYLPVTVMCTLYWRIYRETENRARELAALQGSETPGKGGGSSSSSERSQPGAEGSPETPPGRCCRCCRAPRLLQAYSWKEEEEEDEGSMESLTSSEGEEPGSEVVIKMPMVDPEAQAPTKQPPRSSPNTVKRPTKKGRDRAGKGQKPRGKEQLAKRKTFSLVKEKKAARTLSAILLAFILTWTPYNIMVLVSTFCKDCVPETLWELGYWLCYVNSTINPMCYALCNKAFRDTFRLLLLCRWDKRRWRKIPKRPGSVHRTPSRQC
Beta-2 adrenergic receptor (Homo sapiens), sequence (P07550 whole entry, looked up): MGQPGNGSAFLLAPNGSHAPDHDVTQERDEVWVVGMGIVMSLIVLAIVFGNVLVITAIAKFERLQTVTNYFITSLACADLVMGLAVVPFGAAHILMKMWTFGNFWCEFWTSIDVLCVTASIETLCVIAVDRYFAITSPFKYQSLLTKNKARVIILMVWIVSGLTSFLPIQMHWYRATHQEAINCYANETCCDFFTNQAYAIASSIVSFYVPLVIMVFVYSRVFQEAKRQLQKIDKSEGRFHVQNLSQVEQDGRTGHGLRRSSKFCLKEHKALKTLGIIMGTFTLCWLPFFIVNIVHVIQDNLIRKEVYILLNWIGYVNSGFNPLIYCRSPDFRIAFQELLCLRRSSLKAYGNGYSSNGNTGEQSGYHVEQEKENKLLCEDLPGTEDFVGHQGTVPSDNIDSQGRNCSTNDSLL
D(2) dopamine receptor (Homo sapiens), sequence (P14416 whole entry, looked up): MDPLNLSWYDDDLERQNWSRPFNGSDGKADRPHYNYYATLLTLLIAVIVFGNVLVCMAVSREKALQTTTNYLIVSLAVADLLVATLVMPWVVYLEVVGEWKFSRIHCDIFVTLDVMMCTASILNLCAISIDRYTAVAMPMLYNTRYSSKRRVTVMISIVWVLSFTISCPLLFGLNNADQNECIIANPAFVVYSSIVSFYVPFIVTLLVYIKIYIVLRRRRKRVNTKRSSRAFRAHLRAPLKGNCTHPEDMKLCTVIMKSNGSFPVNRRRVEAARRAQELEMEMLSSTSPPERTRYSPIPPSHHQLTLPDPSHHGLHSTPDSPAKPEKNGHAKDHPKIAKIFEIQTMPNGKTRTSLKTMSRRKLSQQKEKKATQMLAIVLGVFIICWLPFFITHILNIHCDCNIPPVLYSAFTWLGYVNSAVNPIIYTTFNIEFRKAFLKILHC
KiSS-1 receptor (Homo sapiens), sequence (Q969F8 whole entry, looked up): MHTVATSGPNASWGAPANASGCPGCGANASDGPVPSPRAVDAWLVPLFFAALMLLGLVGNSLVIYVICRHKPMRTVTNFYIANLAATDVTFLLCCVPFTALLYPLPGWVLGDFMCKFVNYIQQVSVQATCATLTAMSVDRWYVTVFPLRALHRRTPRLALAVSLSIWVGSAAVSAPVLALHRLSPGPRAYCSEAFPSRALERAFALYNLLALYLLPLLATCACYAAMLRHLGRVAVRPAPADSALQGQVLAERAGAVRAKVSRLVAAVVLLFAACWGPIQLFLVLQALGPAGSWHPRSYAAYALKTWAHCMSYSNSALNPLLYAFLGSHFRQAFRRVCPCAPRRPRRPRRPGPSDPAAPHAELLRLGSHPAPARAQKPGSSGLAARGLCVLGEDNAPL

On to `C=C1C(CCl)(CCl)C2(Cl)C(Cl)C(Cl)C1(Cl)C2(Cl)Cl` (centres undefined), for which the values for the Potency in assay [1] and in assay [2] were 38.1 µM (active) and 15.2 µM (active), respectively. The Potency entry in assay [3], in assay [6], in assay [7], in assay [8], in assay [9] and in assay [10] was “inactive” each time. The Potency entry in assay [11], in assay [12], in assay [13] and in [14] was “inactive” in each case. Moreover, the result in [4] and in assay [5] was inactive.

Turning to `OCCN(CCO)CCN(CCO)CCO`, the Potency result in assay [1], in assay [2], in assay [3], in assay [6], in assay [7] and in assay [15] was “inactive” in each case. Further, the Potency result in [9], in assay [10], in assay [16], in assay [11], in assay [17] and in assay [18] was “inactive” throughout. Also, the Potency result in [13] and in assay [14] was “inactive” each time. Further, the result in assay [4] and in [5] was inactive.

In the case of `O=C(O)c1ccc(Cl)c(Cl)c1`, the Potency entry in assay [1], in assay [2], in assay [3], in assay [6], in assay [7] and in assay [8] was “inactive” each time. The Potency result in assay [19], in assay [9], in assay [10], in assay [16], in [11] and in assay [18] was “inactive” throughout. Besides, the Potency entry in assay [20], in assay [13] and in assay [14] was “inactive” each time. The result in [4] and in assay [5] was inactive.

Take `CCCCCCCCCCCCCCCCCCOS(=O)(=O)O`: the Potency in assay [1] was 68.6 µM (active). In addition, the Potency entry in [2], in [3], in assay [6], in assay [7], in [15] and in assay [19] was “inactive” throughout. In addition, the Potency entry in [9], in [16], in assay [11], in assay [17], in assay [18] and in assay [20] was “inactive” in each case. The Potency entry in assay [13] and in [14] was “inactive” in each case. The outcome in [4] and in assay [5] was inactive.

For `CCCCCCCCCCCCCCCCCCO`, the Potency entry in assay [1], in [2], in assay [3], in assay [6], in [7] and in assay [15] was “inactive” throughout. The Potency result in assay [19], in [10], in assay [16], in assay [11], in [17] and in assay [18] was “inactive” throughout. Moreover, the Potency result in assay [20], in assay [12], in assay [13] and in [14] was “inactive” throughout. In addition, the result in [4] and in assay [5] was inactive.

Consider `Cc1cc(O)ccc1N`, for which the Potency was 61.4 µM (active) in [1] and 54.8 µM (active) in assay [2]. For the same compound, the Potency entry in assay [3], in assay [6], in assay [7], in assay [8], in [9] and in [10] was “inactive” each time. For the same compound, the Potency result in assay [16], in assay [11], in assay [20], in assay [12] and in assay [14] was “inactive” each time. Moreover, the outcome in assay [4] and in assay [5] was inactive.

Consider `Cc1ccccc1CCO`, for which the Potency entry in assay [1], in assay [2], in assay [3], in [6], in [8] and in assay [15] was “inactive” throughout. For the same compound, the Potency entry in assay [19], in [9], in assay [10], in assay [11], in assay [17] and in assay [18] was “inactive” each time. The Potency entry in assay [20], in [12] and in assay [13] was “inactive” throughout. Moreover, the outcome in [4] and in [5] was inactive.
